Screening data (PubChem BioAssay)
Rows were chosen to be rich in hits. Some 19% of all compounds tested hit in one or more screens of this group.
HT1080NT lethal = kills 2HG-producing HT-1080-NT fibrosarcoma cells; HT-1080-NT fibrosarcoma viability, CellTiter-Glo ATP luminescence, 48 h; Potency, µM (series often up to 46.1 µM), inactives show at the highest dose activity, negative = less viability, usual class: cytotoxic; 360,000 compounds, 1.6% hits;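 also: NT is the 2HG producing partner of a matched IDH1 knockdown line; potency is read from the fitted curve at half-maximal effect; 0% = DMSO-treated cells and -100% = media-only wells without cells; nearly all actives have a fitted effect of over 55% in size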
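Viability of the 2HG-overproducing fibrosarcoma line after 48 hours of compound exposure at 37 degrees C was determined by luminescence with CellTiter-Glo, and concentration-effect curves were then fitted and categorized.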
DT40 TDP1 no CPT = qHTS for Inhibitors of human tyrosyl-DNA phosphodiesterase 1 (TDP1): qHTS in cells in absence of CPT | DT40 Tdp1-/- hTDP1 cells, no CPT, ATP luminescence, 48 h | Potency, µM (highest dose often 46.2 µM), without a hit: top-dose activity change, negative = growth inhibition, actives largely listed as inhibitors | 420,000 compounds, 15% hits; also: potency is read from the fitted curve at half-maximal effect; nearly all actives have a fitted effect of over 55% in size
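Stably hTDP1-transfected Tdp1-null chicken DT40 cells were treated with library compounds minus camptothecin and grown for at least 48 hr at 37 °C, after which cellular ATP was quantified by luminescence.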
IL-1B inflam inh = inflammasome signaling inhibition, IL-1 beta readout | THP-1 LPS/ATP IL-1B secretion, AlphaLISA, 16 h; hits give low values | activity change, % at 57.5 µM | 360,000 compounds, 4.7% hits; in the data active = activity change below about -50%; inconclusive = mostly about -30% to -49%
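Secreted IL-1B measured by AlphaLISA bead assay after 16 h compound exposure of THP-1 cells; compounds (final up to 57.5 uM) added 1 h before LPS (250 ng/mL) and ATP (1.25 mM) stimulation; lower signal means less secretion.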
DT40 TDP1 CPT = DT40-hTDP1 cell growth loss with CPT. Potency, µM (titrated, usually from 46.2 µM), inactives show at the top dose activity change, negative = growth inhibition, most hits filed as inhibitors. 420,000 compounds, 12% hits. chicken DT40 Tdp1-/-;hTDP1 cells + 20 nM CPT, ATP luminescence, 48 h; also: potency is read from the fitted curve at half-maximal effect; nearly all actives have a fitted effect of over 55% in size
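Cell growth measured by CellTiter-Glo luminescence after a minimum 48 h, 37 C compound exposure with 20 nM CPT in Tdp1-knockout DT40 cells stably expressing hTDP1, seeded 400/well; qHTS titration format.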
HT1080 IDH1KD tx = toxicity to HT-1080 IDH1 knockdown cells (counter line). HT-1080 IDH1 knockdown viability, ATP luminescence, 48 h. Potency, µM (series often up to 46.1 µM), for inactives: top-dose activity, negative = toxicity, most hits filed as cytotoxic. 360,000 compounds, 2% hits. AID 686971;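 also: potency is read from the fitted curve at half-maximal effect; 0% = DMSO wells and -100% = cell-free medium wells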
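HT-1080-IDH1KD cells (IDH1 knocked down), 750/well in RPMI with 5% FBS, treated with compound 48 h at 37 degrees C. Viability by CellTiter-Glo luminescence, normalised to DMSO and no-cell wells; concentration-response curves classed.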
Numbers without * were called inactive. Unless noted, calls follow the shape of the dose curve; as a rule, active = well fitted curve in the direction sought with a large enough effect; inconclusive = small, poorly fitted or top-dose-only effect, or another doubt; inactive = no such curve, though single readings can be large; an effect the other way counts as inactive or inconclusive. Unless noted, % is scaled to controls: 0 for no effect and ±100 for the full control effect.

`CN(C)/C=N/c1nc(-c2ccc3c(c2)OCO3)cs1` gave HT1080NT lethal -8.0%, DT40 TDP1 no CPT -14.3%, IL-1B inflam inh -17.9, DT40 TDP1 CPT 0.6% and HT1080 IDH1KD tx -2.6%.
Nc1nnc(SCC(=O)Nc2ccccc2C(F)(F)F)s1 was read as DT40 TDP1 no CPT -2.6% and DT40 TDP1 CPT -1.7%.
Screening C[C@@]12CCC3[C@@](CCC4[C@@]3(C)CCC[C@@]4(C)C(=O)Nc3ccc(Cl)cc3)(CC1=O)C2 (some centres undefined) returned HT1080NT lethal 0.0%, DT40 TDP1 no CPT inconclusive, IL-1B inflam inh 26.7, DT40 TDP1 CPT inconclusive and HT1080 IDH1KD tx -0.1%.
Screening CCCCCC(=O)NNC(=O)c1ccc(-c2ccccc2)cc1 returned HT1080NT lethal 9.7%, DT40 TDP1 no CPT -17.8%, IL-1B inflam inh -12.6, DT40 TDP1 CPT -2.2% and HT1080 IDH1KD tx 20.7%.
For COc1ccc(/C=N/NC(=O)c2nc(-c3ccccc3)cc(-c3ccccc3)n2)cc1O the results were HT1080NT lethal inconclusive, DT40 TDP1 no CPT 16.4µM*, IL-1B inflam inh -82.0*, DT40 TDP1 CPT 13µM* and HT1080 IDH1KD tx inconclusive.
`N#CCN1CCN(CCC(=O)Nc2ccc(OCc3ccccc3)cc2)CC1` gave HT1080NT lethal -3.4%, DT40 TDP1 no CPT 23.1µM*, IL-1B inflam inh -2.7, DT40 TDP1 CPT -16.7% and HT1080 IDH1KD tx -6.5%.
For Cc1ccc(C)c(NC(=S)NC(NC(=O)/C=C/c2ccccc2)C(Cl)(Cl)Cl)c1 (centres undefined) the results were HT1080NT lethal inconclusive, DT40 TDP1 no CPT 23.1µM*, IL-1B inflam inh inconclusive, DT40 TDP1 CPT inconclusive and HT1080 IDH1KD tx inconclusive.
COc1ccc(-c2ccc(C(=O)NCc3ccc(F)c(F)c3)c3occc23)c(C)c1 was read as HT1080NT lethal inconclusive, DT40 TDP1 no CPT inconclusive, IL-1B inflam inh -59.1*, DT40 TDP1 CPT inconclusive and HT1080 IDH1KD tx inconclusive.
`Cc1nnc(N2CCCC(C(=O)Nc3cc(F)ccc3F)C2)c2nn(-c3ccccc3)c(C)c12` (centres undefined) gave HT1080NT lethal -2.4%, DT40 TDP1 no CPT 23.1µM*, IL-1B inflam inh -16.6, DT40 TDP1 CPT 13µM* and HT1080 IDH1KD tx -4.2%.
N#CCCN(C(=O)COC(=O)c1cc(S(=O)(=O)N2CCOCC2)ccc1Cl)c1ccc(F)cc1 was read as HT1080NT lethal 1.4%, DT40 TDP1 no CPT -18.8%, IL-1B inflam inh -13.7, DT40 TDP1 CPT 10.4% and HT1080 IDH1KD tx 8.6%.
`CCOC(=O)C[N+]1(C)CCN(C(C)=O)CC1` gave HT1080NT lethal 1.3%, DT40 TDP1 no CPT 10.1%, IL-1B inflam inh 13.6, DT40 TDP1 CPT 5.0% and HT1080 IDH1KD tx 1.0%.
For CC(C)CC#Cc1ccc2c(c1)O[C@H](CN(C)C(=O)Cc1ccncc1)[C@H](C)CN([C@H](C)CO)S2(=O)=O the results were HT1080NT lethal -5.8%, DT40 TDP1 no CPT 25.9µM*, IL-1B inflam inh -28.3, DT40 TDP1 CPT inconclusive and HT1080 IDH1KD tx -13.2%.
For Cc1ccc(NC(=S)NCCC(c2ccccc2)c2ccccc2)c(C)c1 the results were HT1080NT lethal -17.3%, DT40 TDP1 no CPT 16.4µM*, IL-1B inflam inh -4.3, DT40 TDP1 CPT 23.1µM* and HT1080 IDH1KD tx -22.2%.
`CC(C)c1ccccc1-n1c(SCC(=O)c2ccc3c(c2)NC(=O)CO3)nc2ccccc2c1=O` gave HT1080NT lethal -19.3%, DT40 TDP1 no CPT 23.1µM*, IL-1B inflam inh -28.9, DT40 TDP1 CPT 18.4µM* and HT1080 IDH1KD tx -8.7%.
For Cc1ccc(-c2c[n+]3c(n2-c2ccccc2)SCC3)cc1 the results were HT1080NT lethal -28.0%, DT40 TDP1 no CPT 2.31µM*, IL-1B inflam inh -1.6, DT40 TDP1 CPT 3.26µM* and HT1080 IDH1KD tx inconclusive.
For CC(=O)NCCNc1cc(-c2ccccc2C)ncn1 the results were DT40 TDP1 no CPT 16.5% and DT40 TDP1 CPT 13.2%.
For CCCn1c(-c2cccnc2Cl)nc2cc(Cl)c(Cl)cc21 the results were HT1080NT lethal -11.0%, DT40 TDP1 no CPT inconclusive, IL-1B inflam inh 7.0, DT40 TDP1 CPT 14.6µM* and HT1080 IDH1KD tx inconclusive.
Screening CSc1ccccc1NC(=O)CN(C)C(C)C(=O)NC(=O)NC1CCCCC1 (centres undefined) returned HT1080NT lethal -2.9%, DT40 TDP1 no CPT inconclusive, IL-1B inflam inh -15.0, DT40 TDP1 CPT inconclusive and HT1080 IDH1KD tx -11.3%.
`C/C(=N\Nc1ccc([N+](=O)[O-])cc1[N+](=O)[O-])C(C)C(C)C` (centres undefined) gave HT1080NT lethal -3.2%, DT40 TDP1 no CPT inconclusive, IL-1B inflam inh 21.1, DT40 TDP1 CPT inconclusive and HT1080 IDH1KD tx -3.8%.
CCOC(=O)c1sc2ccc(S(=O)(=O)N3CCCCC3)cc2c1N was read as HT1080NT lethal inconclusive, DT40 TDP1 no CPT inconclusive, IL-1B inflam inh -28.6, DT40 TDP1 CPT 14.1µM* and HT1080 IDH1KD tx inconclusive.
For CCOC(=O)N1CCN(C(=O)c2ccc3c(c2)N(CC)CCS3)CC1 the results were HT1080NT lethal -11.1%, DT40 TDP1 no CPT inconclusive, IL-1B inflam inh -6.2, DT40 TDP1 CPT inconclusive and HT1080 IDH1KD tx 2.6%.
Screening COc1ccccc1NC(=O)CSc1n[nH]c(-c2ccccn2)n1 returned HT1080NT lethal -9.3%, DT40 TDP1 no CPT 14.6µM*, IL-1B inflam inh 108.0, DT40 TDP1 CPT inconclusive and HT1080 IDH1KD tx -26.5%.
O=C(NN=C1CCCC1)c1[nH]c2ccc(Br)cc2c1-c1ccccc1 was read as HT1080NT lethal 8.2µM*, DT40 TDP1 no CPT inconclusive, IL-1B inflam inh inconclusive, DT40 TDP1 CPT inconclusive and HT1080 IDH1KD tx 5.8µM*.
Screening Cc1ccccc1CN(C)C(=O)COC(=O)c1ccc2[nH]c(C)c(C)c2c1 returned HT1080NT lethal 2.6%, DT40 TDP1 no CPT inconclusive, IL-1B inflam inh -60.8*, DT40 TDP1 CPT 16.4µM* and HT1080 IDH1KD tx -0.7%.
`COc1cccc(NC(=O)CSc2nccn2Cc2ccc3c(c2)OCO3)c1` gave DT40 TDP1 no CPT inconclusive and DT40 TDP1 CPT -29.4%.
For S=C(N/N=C/c1ccccc1)N1CCOCC1 the results were HT1080NT lethal 0.7%, DT40 TDP1 no CPT inconclusive, IL-1B inflam inh 24.1, DT40 TDP1 CPT inconclusive and HT1080 IDH1KD tx -9.1%.
COc1ccc(/C=C2\CCc3c2nc2ccccc2c3C(=O)O)cc1OC was read as HT1080NT lethal inconclusive, DT40 TDP1 no CPT -25.0%, IL-1B inflam inh 0.0, DT40 TDP1 CPT -18.9% and HT1080 IDH1KD tx -4.0%.
